Source: PubChem (National Center for Advancing Translational Sciences (NCATS))
ELG1 genotoxic – genotoxicity induction in ELG1-luciferase HEK293T cells; Potency, µM (highest dose often 46 µM), usual class: activators; hit rate 1.3% among 330,000; HEK293T ELG1-luciferase reporter, luminescence, 16 h; AID 504466; further: nearly all actives have a fitted effect of over 60% in size
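Cells (2,000/well) expressing the ELG1-luciferase fusion are dosed by pin tool and kept 16 hr at 37 °C, 5% CO2. Signal comes from ONE-Glo luciferase reagent after 30 min at room temperature.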
Luc counter – blocks Kinase-Glo luciferase, a counter-screen artifact; AID 1379; hit rate 0.28% among 200,000; Kinase-Glo luciferase, ATP luminescence, 8 min; Potency, µM (titrated, usually from 38.3 µM), actives largely listed as inhibitors; further: nearly all actives have a fitted effect of over 60% in size
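Substrate mix (final 50 mM imidazole pH 7.2, 50 mM KCl, 7 mM MgCl2, 10 uM ATP, 0.01% Tween 20, 0.05% BSA) plus pin-tool compound, then Kinase-Glo detection mix; 8 min ambient, luminescence read.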
NPC1 promoter act – activates the NPC1 promoter; AID 485313; Huh7 NPC1 promoter luciferase reporter, 24 h; hit rate 2.4% among 320,000; Potency, µM (series often up to 9.22 µM), most hits filed as activators; further: nearly all actives have a fitted effect of over 60% in size
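Compounds in DMSO were transferred onto Huh7 NPC1-luciferase reporter cells pre-incubated 2 h; after 24 h at 37 °C, Amplite reagent was dispensed and luminescence recorded 10 min later.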
SMN2 splice enh – SMN2 splice variant enhancement; HEK293 SMN2-luciferase splicing reporter, luminescence, 30-36 h; Potency, µM (doses to about 46.1 µM), actives largely listed as activators; hit rate 2.8% among 210,000; AID 1458; further: nearly all actives have a fitted effect of over 55% in size
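HEK293 cells carry an SMN2 minigene-luciferase reporter in which exon 7 inclusion puts luciferase in frame. Cells were seeded at 2000 cells/well, attached for 10-12 hours, then exposed to compounds for 30-36 hours at 37C before ONE-Glo luminescence.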
Rab9 promoter act – activates the Rab9 promoter | hit rate 2.8% among 320,000 | Huh7 Rab9 promoter-luciferase reporter, luminescence, 24 h | Potency, µM (titrated, usually from 9.22 µM), most hits filed as activators; further: nearly all actives have a fitted effect of over 60% in size
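Stable Rab9-luc Huh7, 1500 cells/well, 2 h settle; cmpd in DMSO, 24 h, 37 °C/5% CO2; luciferase reagent 10 min RT; luminescence.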
FLuc counter – firefly luciferase modulation, counter-screen for miR-21 project. Potency, µM (series often up to 57.5 µM), actives largely listed as inhibitors. P08659. purified FLuc, Km substrates, luminescence inhibition. AID 588342. hit rate 6.9% among 360,000; further: nearly all actives have a fitted effect of over 55% in size
Target sequence (P08659 whole entry, looked up): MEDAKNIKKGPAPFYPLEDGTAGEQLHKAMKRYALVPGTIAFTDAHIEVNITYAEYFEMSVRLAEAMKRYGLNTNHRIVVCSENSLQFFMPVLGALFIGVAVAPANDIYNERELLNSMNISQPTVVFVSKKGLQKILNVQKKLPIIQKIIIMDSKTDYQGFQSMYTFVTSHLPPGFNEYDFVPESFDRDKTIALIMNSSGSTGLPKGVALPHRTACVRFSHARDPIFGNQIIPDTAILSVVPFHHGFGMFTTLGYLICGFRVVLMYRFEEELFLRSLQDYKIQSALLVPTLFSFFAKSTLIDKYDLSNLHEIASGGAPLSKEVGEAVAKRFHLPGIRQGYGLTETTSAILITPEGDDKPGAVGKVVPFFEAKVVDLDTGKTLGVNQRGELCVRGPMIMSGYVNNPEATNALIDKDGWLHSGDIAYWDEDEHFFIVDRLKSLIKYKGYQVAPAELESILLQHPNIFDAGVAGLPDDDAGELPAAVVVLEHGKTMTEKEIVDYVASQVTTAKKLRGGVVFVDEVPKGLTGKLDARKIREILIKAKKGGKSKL
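Purified P. pyralis luciferase, 10 nM final, with Km-level 10 uM D-luciferin and 10 uM ATP in 50 mM Tris acetate pH 7.5, 10 mM Mg acetate, 0.01% Tween-20, 0.05% BSA; 6-point qHTS titration about 60 µM downward; luminescence read.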
Each line names hits and unclear results; the compound was inactive in the other large screens. Rows were chosen to be rich in hits. Some 7.5% of all compounds tested hit in one or more screens of this group. The call rests on the fitted dose curve; in most records, active means well fitted curve in the direction sought with a large enough effect; inconclusive means small, poorly fitted or top-dose-only effect, or another doubt; inactive means no such curve, though single readings can be large; an effect the other way counts as inactive or inconclusive.

COc1ccc(NC(=O)Cn2nnc(C(=O)NCc3ccc4c(c3)OCO4)c2N)c(OC)c1	none (no result: Luc counter, SMN2 splice enh)
CCCCOc1ccc(C(=O)Nc2ccc(OCC(=O)N3CCOCC3)cc2)cc1	NPC1 promoter act inconclusive, FLuc counter 1.1µM (no result: Luc counter, SMN2 splice enh)
CCOc1ccccc1CN(CCc1ccc2c(c1)OCO2)Cc1cccc(OC)c1OC	none (no result: ELG1 genotoxic, Luc counter, NPC1 promoter act, Rab9 promoter act)
Nc1nc(SCC(=O)Nc2cccc(S(=O)(=O)N3CCCCCC3)c2)n[nH]1	FLuc counter 16.9µM
CCC(=O)Nc1cnc(NC(=O)c2cccc(F)c2)cc1C	ELG1 genotoxic inconclusive, NPC1 promoter act 1.6µM, SMN2 splice enh 11µM, Rab9 promoter act 0.71µM, FLuc counter 9.5µM
CCCOc1ccc(C(=O)CCC(=O)OCC(=O)N2CC(=O)Nc3ccccc32)cc1	FLuc counter 17µM
CC1(C)COC(c2coc3ccccc3c2=O)OC1	ELG1 genotoxic inconclusive, SMN2 splice enh inconclusive, FLuc counter 17µM
Cc1ccccc1N(C)C(=O)c1noc2c1COc1ccccc1-2	none (no result: ELG1 genotoxic, Luc counter, NPC1 promoter act, SMN2 splice enh, Rab9 promoter act)
O=C(NCc1ccncc1)c1ccc2nc(Cc3ccccc3F)oc2c1	none (no result: Luc counter, SMN2 splice enh)
COc1ccc(NC(=O)C(NC(=O)/C=C\c2ccc3c(c2)OCO3)c2ccccc2)cc1 (stereo not given)	SMN2 splice enh 2µM (no result: ELG1 genotoxic, Luc counter, NPC1 promoter act, Rab9 promoter act)
COC(=O)C(NC(=O)c1ccccc1C(=O)O)c1ccc2ccccc2c1 (stereo not given)	none (no result: Luc counter, SMN2 splice enh)
O=C(O)c1ccc(-c2nnc(-c3ccc([N+](=O)[O-])cc3)o2)cc1	none (no result: Luc counter, SMN2 splice enh)
O=C(Cc1ccc(-c2ccccc2)cc1)Nc1ccccn1	ELG1 genotoxic inconclusive, FLuc counter inconclusive (no result: Luc counter, SMN2 splice enh)
Cc1ccc(C(=O)Nc2ncc(Cc3ccc(F)cc3)s2)o1	ELG1 genotoxic inconclusive, NPC1 promoter act 2.51µM, SMN2 splice enh 11.2µM, Rab9 promoter act 2.82µM, FLuc counter 2.69µM
CN1CCN(C(=O)c2ccc(-n3c(=O)c(=O)[nH]c4ccccc43)cc2)CC1	none (no result: ELG1 genotoxic, NPC1 promoter act, SMN2 splice enh, Rab9 promoter act, FLuc counter)
CSc1ncccc1C(=O)OCC(=O)c1cccs1	FLuc counter 19µM
COc1cc(/C=C2\N=C(c3ccccc3)OC2=O)ccc1OC(C)=O	FLuc counter 15µM (no result: Luc counter, SMN2 splice enh)
Cc1cc(Cl)ccc1NC(=S)N1CCN(C(=O)c2ccco2)CC1	none (no result: Luc counter, SMN2 splice enh)
O=C(CCS(=O)(=O)c1nc(-c2cccs2)cc(C(F)(F)F)n1)Nc1cc(Br)ccc1O	SMN2 splice enh inconclusive (no result: ELG1 genotoxic, Luc counter, NPC1 promoter act, Rab9 promoter act)
CN(C)C=C1C(=O)c2ccccc2C1=O	SMN2 splice enh inconclusive
CCCNC(=O)c1ccc(-c2nc3ccccc3s2)s1	ELG1 genotoxic 0.21µM, NPC1 promoter act inconclusive, SMN2 splice enh 2.8µM, Rab9 promoter act 0.71µM, FLuc counter 0.34µM
CCc1ccc(NC(=O)c2noc3c2CCc2ccccc2-3)cc1	ELG1 genotoxic inconclusive, Rab9 promoter act inconclusive, FLuc counter 11µM
O=C(COc1ccccc1)OCc1csc(Nc2ccccc2)n1	FLuc counter inconclusive
C/C(=N\Nc1ccccc1C(=O)O)c1ccncc1	ELG1 genotoxic 3.3µM, NPC1 promoter act 2.2µM, Rab9 promoter act 3.2µM, FLuc counter 11µM (no result: Luc counter, SMN2 splice enh)
COc1cc(C(=S)N2CCCC2)ccc1OCc1ccc(C)cc1	ELG1 genotoxic 21µM, NPC1 promoter act inconclusive, Rab9 promoter act inconclusive, FLuc counter inconclusive (no result: Luc counter, SMN2 splice enh)
N/C(=N\OC(=O)Cc1ccccc1)c1cccc(Br)c1	FLuc counter 17µM
CCN1C(=O)c2cccc3c(NC(=O)c4ccc(S(=O)(=O)N(C)C)cc4)ccc1c23	SMN2 splice enh 13µM
Cc1ccsc1/C=N/NC(=O)Nc1ccccc1	ELG1 genotoxic inconclusive, NPC1 promoter act 3.16µM, SMN2 splice enh 15.8µM, Rab9 promoter act 1.58µM, FLuc counter 2.69µM
Cc1cccc(Cn2c(=O)n(CCCC(=O)NCc3ccccc3Cl)c(=O)c3ccccc32)c1	none (no result: ELG1 genotoxic, Luc counter, NPC1 promoter act, Rab9 promoter act)
c1ccc2c(CN3CCSCC3)cccc2c1	none (no result: Luc counter, SMN2 splice enh)
CCN(CC(=O)Nc1c(F)cccc1F)C(=O)/C=C/c1ccc(C)cc1	ELG1 genotoxic inconclusive, NPC1 promoter act inconclusive, Rab9 promoter act inconclusive, FLuc counter 19µM (no result: Luc counter, SMN2 splice enh)
C=CCOC(=O)c1sc(NC(=O)c2ccc(OC)cc2)nc1C	ELG1 genotoxic inconclusive, SMN2 splice enh inconclusive, FLuc counter inconclusive
COc1ccccc1OCCCn1c(=O)oc2ccccc21	FLuc counter inconclusive
Cc1ccc(-c2ccc(=O)n(CC(=O)NCCc3ccc(Cl)cc3)n2)cc1	none (no result: ELG1 genotoxic, Luc counter, NPC1 promoter act, SMN2 splice enh, Rab9 promoter act)
CCOc1cccc(C(=O)NC(=S)Nc2ccc(N3CCCC3)cc2)c1	none
CN(C1CCCC1)C1CCN(C(=S)Nc2cc(F)cc(F)c2)CC1	ELG1 genotoxic inconclusive
COc1cc(C)ccc1OCCCn1c(-c2ccc(Cl)cc2)nc2ccccc2c1=O	none (no result: ELG1 genotoxic, Luc counter, NPC1 promoter act, Rab9 promoter act)
